The source of these data is the supplement of paper PMC3334620.

In all, about 33,000 sequences were measured (“E-score (-0.5 to 0.5)”: median about -0.01, highest 2% from about 0.26 on). This is one part of a sample in which the highest values are shown more often than they occur.

This assay addresses Ste12 (UniProt P13574). Description: PBM E-score (8-mer binding enrichment) (E-score (-0.5 to 0.5)); higher = stronger / more preferred TF binding. To be noted: protein concentration: 200 nM; construct: GST-DNA-binding domain. The protocol: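 Universal 'all 10-mer' protein binding microarrays (Agilent AMADID 015681) probed with GST-tagged S. cerevisiae TFs (full-length or DBD) made by in vitro transcription/translation (PURExpress), about 100-200 nM. Bound TF was detected with fluorescent anti-GST. Each ungapped 8-mer (which stands for itself and its reverse complement) is scored by the PBM enrichment score (E-score), a modified Wilcoxon-Mann-Whitney statistic from -0.5 to +0.5, computed with the Universal PBM Analysis Suite. Scale: above 0.35 generally sequence-specific binding.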
UniProt P13574, sequence (P13574 whole entry, the tested form may be a part): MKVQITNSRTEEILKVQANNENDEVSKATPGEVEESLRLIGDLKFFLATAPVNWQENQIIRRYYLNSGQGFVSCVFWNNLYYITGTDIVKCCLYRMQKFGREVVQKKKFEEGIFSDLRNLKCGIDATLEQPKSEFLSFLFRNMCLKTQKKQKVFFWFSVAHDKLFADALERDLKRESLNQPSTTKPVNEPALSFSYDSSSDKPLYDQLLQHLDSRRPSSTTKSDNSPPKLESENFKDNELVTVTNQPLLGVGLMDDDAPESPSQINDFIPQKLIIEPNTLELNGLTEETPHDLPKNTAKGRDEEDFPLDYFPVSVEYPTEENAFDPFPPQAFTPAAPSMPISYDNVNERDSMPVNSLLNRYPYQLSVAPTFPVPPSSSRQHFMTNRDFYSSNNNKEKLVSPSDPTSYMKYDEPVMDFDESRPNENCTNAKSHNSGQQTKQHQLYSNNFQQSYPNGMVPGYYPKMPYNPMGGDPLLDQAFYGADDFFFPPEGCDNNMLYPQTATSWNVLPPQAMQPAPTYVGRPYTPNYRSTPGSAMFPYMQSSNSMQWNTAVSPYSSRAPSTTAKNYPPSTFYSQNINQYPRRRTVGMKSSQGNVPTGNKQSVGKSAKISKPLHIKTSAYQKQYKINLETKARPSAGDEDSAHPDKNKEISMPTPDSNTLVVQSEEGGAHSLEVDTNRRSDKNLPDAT
Turning to ACCTTGGA, the “PBM E-score” value was -0.197. The value for CAATCATC was -0.0782; that for GTTTTATA was 0.399; that for ATTGAAAA was 0.352. Consider AATCAATG, for which the “PBM E-score” value stood at 0.0688.

As for AGTGCAAA, the “PBM E-score” value is 0.101. Then TCAACTCA, with 0.0748; and AAAATTAC, with 0.188; and CAAACCCG, with 0.0369.

Consider ACTATAAT, for which the “PBM E-score” value was found to be 0.274.

On to GTTTCACA, for which the “PBM E-score” value worked out at 0.447.

As to ACTGAAAC, the “PBM E-score” value was found to be 0.477.

Regarding CGCTCTGA, the “PBM E-score” value is 0.0576. The value for AGAGAGGG was -0.255; that for TAACGTAA was 0.191. In the case of CTAGTTGA, the “PBM E-score” value worked out at 0.175. The value for GCCCACCA was -0.0497. TACTGATA: the “PBM E-score” value came out at 0.198. The value for ACCAAAAT was 0.254; that for CGAAACCA was 0.209; that for CTTTTTAA was 0.104.

For the sequence ATAATATG, the “PBM E-score” value was 0.248. Then AAATATAA, with 0.224; and CGCGCGCA, with 0.208; and CGGGTTTA, with 0.304. The value for TGCTGAAA was 0.24; that for ATTCCACG was -0.0633; that for ATAATTAA was 0.276. Then GAGTTGGA, with 0.0912; and ACGCCAGT, with -0.084; and CTAACCTC, with -0.0539. Turning to CCGCTAAG, the “PBM E-score” value turned out to be 0.109. Then GAGTAAGC, with -0.0348; and GAGCGTGA, with -0.0254. As for CACTTAAA, the “PBM E-score” value worked out at 0.287. In the case of CAGAATAC, the “PBM E-score” value is 0.0945. Take GTGGGGTA: the “PBM E-score” value is 0.302. Then GTCCATAA, with -0.172; and AACATAAG, with 0.289. AACGCTAA: the “PBM E-score” value stood at -0.0143. Then TAGTTTAA, with 0.171; and AAATGAAA, with 0.426; and GATGAAAC, with 0.494.

Turning to ATACGTTG, the “PBM E-score” value stood at -0.0291.

On to ACCCAAAA, for which the “PBM E-score” value turned out to be 0.13. Then TATTTACA, with 0.101; and ATGATAAA, with 0.209; and AAGAGTTG, with -0.149. Regarding AACTCAAG, the “PBM E-score” value was determined as -0.00801.

Take CCATTGCA: the “PBM E-score” value was determined as 0.0632.

For the sequence TAAATTGA, the “PBM E-score” value is 0.288. The value for AGGTGATA was 0.0763.

Turning to AGAAGAGC, the “PBM E-score” value was -0.161. Then GTTAAAGA, with 0.0582; and AGTTTCAA, with 0.307; and ATTTCAGA, with 0.00371.

As for AAACAACA, the “PBM E-score” value is 0.287. Then AATTGAAA, with 0.412; and GCCTCAGC, with -0.226; and CCTGTTTA, with 0.0871. Then GCCTCTAC, with -0.239. The value for GTTATGAA was 0.221.

Regarding GCGCGCGA, the “PBM E-score” value turned out to be 0.154. The value for GACGCACC was -0.00732; that for GCCCTCAA was -0.23; that for ACAATGGC was 0.0105. The value for GCCCCACA was 0.101; that for AAAAAACG was 0.269.

With ACGAGCCT, the “PBM E-score” value stood at -0.0238. ATGGTTTC: the “PBM E-score” value was determined as 0.28. Then CCGTTTCG, with 0.164; and CATGTAAA, with 0.027. In the case of GGGTGGAC, the “PBM E-score” value was -0.226. In the case of GTGTTTTA, the “PBM E-score” value amounted to 0.405. Regarding AAAACCTA, the “PBM E-score” value came to 0.283. For the sequence TCACTTAA, the “PBM E-score” value is 0.191. Take AGAAAACA: the “PBM E-score” value is 0.152. Then ACTTTAAC, with 0.162. The value for AAATATGA was 0.308. Regarding GTTAATAA, the “PBM E-score” value was found to be 0.0895.

For GAGATTGA, the “PBM E-score” value was 0.0793. Then ATGAAATC, with 0.185; and AAAGGGAT, with 0.00067. For ATGTTTAA, the “PBM E-score” value worked out at 0.0895.

As for CTACCACC, the “PBM E-score” value was -0.102. On to ACCTATGA, for which the “PBM E-score” value was -0.21. The value for CCCCGGGG was -0.186; that for AAAACGGC was 0.225; that for CCTTTTCG was 0.19. With ACAACTTA, the “PBM E-score” value was 0.053.

Regarding CGCCCTTA, the “PBM E-score” value worked out at -0.0507. Then ATTTCACA, with 0.205. The value for GCGGGAAA was 0.121; that for ATTTGTTA was 0.274; that for CCCGCGGC was 0.224. The value for CAAAACGC was 0.229; that for AGCGTTTA was -0.122.

With CCGCGGCC, the “PBM E-score” value is 0.174. Then AACAGAAG, with -0.0718. Then CTGGGCAA, with -0.0128; and CAAACCTC, with -0.105; and GAACAAAC, with 0.181.

Take AGCTTGAA: the “PBM E-score” value was determined as -0.0125. The value for CCTCTTTC was -0.0876; that for AAAAATTA was 0.326. The value for CGTTTCCC was 0.165; that for AGATAAAA was 0.245; that for ATCACAGG was -0.0882.

For TAGATGAA, the “PBM E-score” value turned out to be 0.279. As for CGTAGCAA, the “PBM E-score” value was 0.00941. For CCAGGCTC, the “PBM E-score” value was found to be -0.124.
